What all share (parameters): scale not given: direction of the effect not stated beside the values
The target in assay [1] is Protein translocase subunit SecA (Escherichia coli (strain K12)) (UniProt P10408). Description: Assay to Identify E. coli SecA ATPase Inhibitors. It is filed as functional. Conditions: 30 µM.
Assay [2] addresses T1, Ubiquitin-activating enzyme e1, putative (Leishmania donovani (strain BPK282A1)) (UniProt E9BSI1).
T1 sequence (whole entry): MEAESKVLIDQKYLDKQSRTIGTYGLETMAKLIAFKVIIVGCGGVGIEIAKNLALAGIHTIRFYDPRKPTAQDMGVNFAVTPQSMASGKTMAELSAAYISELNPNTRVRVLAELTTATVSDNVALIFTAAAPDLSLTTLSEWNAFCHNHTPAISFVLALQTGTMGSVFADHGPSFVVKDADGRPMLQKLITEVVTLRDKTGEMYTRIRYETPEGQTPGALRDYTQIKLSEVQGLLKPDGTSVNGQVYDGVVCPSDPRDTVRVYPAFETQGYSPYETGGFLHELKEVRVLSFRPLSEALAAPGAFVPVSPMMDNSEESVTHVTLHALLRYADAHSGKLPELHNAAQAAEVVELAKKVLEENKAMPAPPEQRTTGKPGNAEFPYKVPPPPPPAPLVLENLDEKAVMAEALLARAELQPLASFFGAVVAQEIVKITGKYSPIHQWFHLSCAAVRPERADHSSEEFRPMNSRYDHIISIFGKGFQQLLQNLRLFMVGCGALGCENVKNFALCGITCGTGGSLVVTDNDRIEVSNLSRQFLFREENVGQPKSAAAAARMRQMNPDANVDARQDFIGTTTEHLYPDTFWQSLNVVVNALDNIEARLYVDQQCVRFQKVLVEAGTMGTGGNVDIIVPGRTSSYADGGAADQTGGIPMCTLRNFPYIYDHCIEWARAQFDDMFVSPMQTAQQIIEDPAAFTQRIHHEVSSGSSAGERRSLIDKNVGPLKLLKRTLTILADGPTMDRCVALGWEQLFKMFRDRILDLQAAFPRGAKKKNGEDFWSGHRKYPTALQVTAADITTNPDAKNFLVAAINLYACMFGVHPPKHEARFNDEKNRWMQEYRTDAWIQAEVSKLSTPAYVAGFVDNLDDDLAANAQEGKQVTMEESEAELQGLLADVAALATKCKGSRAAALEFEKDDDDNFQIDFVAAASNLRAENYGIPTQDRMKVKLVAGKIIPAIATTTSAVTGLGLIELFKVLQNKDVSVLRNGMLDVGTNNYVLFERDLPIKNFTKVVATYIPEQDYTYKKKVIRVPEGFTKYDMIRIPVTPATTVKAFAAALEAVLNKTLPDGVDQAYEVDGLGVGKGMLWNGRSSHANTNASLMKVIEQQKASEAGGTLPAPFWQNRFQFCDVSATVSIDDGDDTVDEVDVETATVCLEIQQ
In words: Leishmania donovani Ubiquitin Activating Enzyme (LdE1). It is filed as functional. The settings on record: 30 µM.

Assay [3] deals with AMP-activated protein kinase, AMPK (Homo sapiens) (UniProt P54646+O43741+P54619+Q9UGJ0+Q9Y478+Q13131+Q9UGI9). In words: AMP-dependent Kinase enzyme assay. An in vitro enzyme assay that detects ADP turnover that is directly proportional to AMPK activity. This uses naive AMPK that is activated during the assay with MK-8722. It is filed as functional. Conditions: 30 µM.
Assay [4] addresses Sialic acid-binding Ig-like lectin 9 (Homo sapiens) (UniProt Q9Y336). Description: Hs-Siglec9 ALPHAscreen SOP 20170721. The settings on record: 10 µM.
A further assay relates to Trypanosoma cruzi. In words: Trypanosoma cruzi phosphomannomutase and mannose-1-phosphate guanylyltransferase assay. It is filed as functional. The settings on record: 10 µM.
Assay [5] addresses T2, Arginase-2, mitochondrial (Homo sapiens) (UniProt P78540).
T2 sequence (whole entry): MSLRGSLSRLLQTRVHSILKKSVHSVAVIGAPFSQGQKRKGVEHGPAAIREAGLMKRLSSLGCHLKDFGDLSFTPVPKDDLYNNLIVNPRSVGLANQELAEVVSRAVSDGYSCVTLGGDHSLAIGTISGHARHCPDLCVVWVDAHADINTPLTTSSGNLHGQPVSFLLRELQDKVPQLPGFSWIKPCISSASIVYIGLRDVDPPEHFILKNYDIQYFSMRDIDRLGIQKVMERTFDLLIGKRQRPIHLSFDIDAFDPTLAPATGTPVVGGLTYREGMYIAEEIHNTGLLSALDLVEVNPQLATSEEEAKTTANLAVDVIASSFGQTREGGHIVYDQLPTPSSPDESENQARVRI
Description: in vitro enzyme assay to detect the production of urea directly proportional to the activity of Arginase II. Further: in the data most compounds retested in dose-response had high values. It is filed as functional. The settings on record: 33.3 µM.

Assay [6] deals with T3, Proteasome subunit beta (Trypanosoma cruzi) (UniProt O96673).
T3 sequence (whole entry): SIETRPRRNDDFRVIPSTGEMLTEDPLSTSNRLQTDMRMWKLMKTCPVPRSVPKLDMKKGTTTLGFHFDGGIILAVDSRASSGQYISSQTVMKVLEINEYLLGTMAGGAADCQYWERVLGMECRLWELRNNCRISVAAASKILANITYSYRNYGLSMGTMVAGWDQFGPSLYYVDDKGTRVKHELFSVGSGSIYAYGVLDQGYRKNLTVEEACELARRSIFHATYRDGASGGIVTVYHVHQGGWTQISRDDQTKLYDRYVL
In words: Trypanosoma cruzi proteasome chymotrypsin-like activity (TcProtChymo) assay. Further: in the data most compounds retested in dose-response had high values. It is filed as functional. The settings on record: 9.37 µM.

The next assay is filed under the species Homo sapiens. Description: To identify inhibition of the IFN signalling (Jak-Stat) pathway via expression of an eGFP reporter gene under the control of an IFN-stimulated response element (ISRE) containing MxA promoter. It is filed as functional. Conditions: 30 µM.
In assay [7] the target is T4, Tyrosyl-tRNA synthetase, putative (Trypanosoma cruzi (strain CL Brener)) (UniProt Q4DSP6).
T4 sequence (whole entry): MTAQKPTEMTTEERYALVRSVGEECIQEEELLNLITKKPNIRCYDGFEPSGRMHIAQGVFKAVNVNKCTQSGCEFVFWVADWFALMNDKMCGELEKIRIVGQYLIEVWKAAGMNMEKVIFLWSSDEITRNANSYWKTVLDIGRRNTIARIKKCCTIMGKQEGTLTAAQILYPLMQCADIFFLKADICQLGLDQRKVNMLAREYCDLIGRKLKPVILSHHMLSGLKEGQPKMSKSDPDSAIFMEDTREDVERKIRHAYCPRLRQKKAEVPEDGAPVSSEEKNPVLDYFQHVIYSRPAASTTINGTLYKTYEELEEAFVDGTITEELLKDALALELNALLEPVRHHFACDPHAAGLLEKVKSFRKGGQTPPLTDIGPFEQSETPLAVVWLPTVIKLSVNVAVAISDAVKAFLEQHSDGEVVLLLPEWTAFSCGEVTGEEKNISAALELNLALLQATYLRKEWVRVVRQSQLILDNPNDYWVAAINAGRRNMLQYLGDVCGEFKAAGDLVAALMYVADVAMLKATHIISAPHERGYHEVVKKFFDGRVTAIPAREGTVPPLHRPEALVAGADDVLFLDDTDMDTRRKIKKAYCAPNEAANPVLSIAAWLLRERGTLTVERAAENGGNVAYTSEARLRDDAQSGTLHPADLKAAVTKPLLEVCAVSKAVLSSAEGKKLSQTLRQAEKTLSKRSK
Description: Trypanosoma cruzi tyrosyl tRNA synthetase (TcYRS) _High Tyrosine SOP. Further: in the data most compounds retested in dose-response had high values. It is filed as functional. The settings on record: 30 µM.

For assay [8], the target named is T4, Tyrosyl-tRNA synthetase, putative (Trypanosoma cruzi (strain CL Brener)). Description: Trypanosoma cruzi tyrosyl tRNA synthetase (TcYRS) SOP. Conditions: 30 µM. It is filed as functional.
The target of assay [9] is Chromo domain-containing protein 1 (Saccharomyces cerevisiae (strain ATCC 204508 / S288c) (Baker's yeast)) (UniProt P32657). In words: ScCHD-1 Enzyme Inhibition Assay. Further: in the data most compounds retested in dose-response had high values. Conditions: 30 µM. It is filed as functional.

For some assays here: Results with a measured potency or affinity are listed apart.

Sialic acid-binding Ig-like lectin 9 (Homo sapiens), sequence (Q9Y336 whole entry): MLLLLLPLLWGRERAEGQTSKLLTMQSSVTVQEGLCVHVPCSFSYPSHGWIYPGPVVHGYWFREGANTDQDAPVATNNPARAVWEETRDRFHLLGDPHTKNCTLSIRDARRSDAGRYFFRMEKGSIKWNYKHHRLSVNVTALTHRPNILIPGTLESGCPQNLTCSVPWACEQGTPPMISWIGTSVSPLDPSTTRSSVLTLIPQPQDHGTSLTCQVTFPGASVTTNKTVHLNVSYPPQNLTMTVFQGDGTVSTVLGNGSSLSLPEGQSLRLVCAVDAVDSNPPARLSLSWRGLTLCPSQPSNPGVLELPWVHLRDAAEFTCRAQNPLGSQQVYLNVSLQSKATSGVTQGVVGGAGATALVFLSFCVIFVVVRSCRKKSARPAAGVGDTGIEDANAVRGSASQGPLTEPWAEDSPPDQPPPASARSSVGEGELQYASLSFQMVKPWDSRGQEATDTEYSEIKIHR
Protein translocase subunit SecA (Escherichia coli (strain K12)), sequence (P10408 whole entry): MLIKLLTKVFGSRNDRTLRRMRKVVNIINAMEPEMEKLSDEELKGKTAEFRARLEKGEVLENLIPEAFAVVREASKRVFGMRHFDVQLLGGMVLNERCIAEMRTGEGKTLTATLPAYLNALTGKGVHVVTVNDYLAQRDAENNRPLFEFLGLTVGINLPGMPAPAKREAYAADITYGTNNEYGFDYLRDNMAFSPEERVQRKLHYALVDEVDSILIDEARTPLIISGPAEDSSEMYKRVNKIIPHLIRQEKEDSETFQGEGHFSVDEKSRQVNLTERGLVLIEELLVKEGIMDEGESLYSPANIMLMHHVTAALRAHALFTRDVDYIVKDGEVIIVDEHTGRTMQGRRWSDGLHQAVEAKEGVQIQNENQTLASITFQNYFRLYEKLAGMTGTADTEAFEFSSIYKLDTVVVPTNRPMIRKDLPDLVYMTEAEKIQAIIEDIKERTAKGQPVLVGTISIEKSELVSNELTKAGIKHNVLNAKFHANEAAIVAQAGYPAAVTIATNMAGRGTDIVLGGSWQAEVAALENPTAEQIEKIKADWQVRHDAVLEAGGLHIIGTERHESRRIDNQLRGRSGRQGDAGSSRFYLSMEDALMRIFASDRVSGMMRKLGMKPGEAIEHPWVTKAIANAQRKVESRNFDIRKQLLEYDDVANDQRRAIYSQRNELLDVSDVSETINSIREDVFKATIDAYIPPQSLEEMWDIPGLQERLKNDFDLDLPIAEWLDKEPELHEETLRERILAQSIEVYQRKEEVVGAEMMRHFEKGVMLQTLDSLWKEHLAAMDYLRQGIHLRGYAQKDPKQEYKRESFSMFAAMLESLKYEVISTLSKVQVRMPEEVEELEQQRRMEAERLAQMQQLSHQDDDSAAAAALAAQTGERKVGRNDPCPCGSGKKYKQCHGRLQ
Chromo domain-containing protein 1 (Saccharomyces cerevisiae (strain ATCC 204508 / S288c) (Baker's yeast)), sequence (P32657 whole entry, the tested form may be a part): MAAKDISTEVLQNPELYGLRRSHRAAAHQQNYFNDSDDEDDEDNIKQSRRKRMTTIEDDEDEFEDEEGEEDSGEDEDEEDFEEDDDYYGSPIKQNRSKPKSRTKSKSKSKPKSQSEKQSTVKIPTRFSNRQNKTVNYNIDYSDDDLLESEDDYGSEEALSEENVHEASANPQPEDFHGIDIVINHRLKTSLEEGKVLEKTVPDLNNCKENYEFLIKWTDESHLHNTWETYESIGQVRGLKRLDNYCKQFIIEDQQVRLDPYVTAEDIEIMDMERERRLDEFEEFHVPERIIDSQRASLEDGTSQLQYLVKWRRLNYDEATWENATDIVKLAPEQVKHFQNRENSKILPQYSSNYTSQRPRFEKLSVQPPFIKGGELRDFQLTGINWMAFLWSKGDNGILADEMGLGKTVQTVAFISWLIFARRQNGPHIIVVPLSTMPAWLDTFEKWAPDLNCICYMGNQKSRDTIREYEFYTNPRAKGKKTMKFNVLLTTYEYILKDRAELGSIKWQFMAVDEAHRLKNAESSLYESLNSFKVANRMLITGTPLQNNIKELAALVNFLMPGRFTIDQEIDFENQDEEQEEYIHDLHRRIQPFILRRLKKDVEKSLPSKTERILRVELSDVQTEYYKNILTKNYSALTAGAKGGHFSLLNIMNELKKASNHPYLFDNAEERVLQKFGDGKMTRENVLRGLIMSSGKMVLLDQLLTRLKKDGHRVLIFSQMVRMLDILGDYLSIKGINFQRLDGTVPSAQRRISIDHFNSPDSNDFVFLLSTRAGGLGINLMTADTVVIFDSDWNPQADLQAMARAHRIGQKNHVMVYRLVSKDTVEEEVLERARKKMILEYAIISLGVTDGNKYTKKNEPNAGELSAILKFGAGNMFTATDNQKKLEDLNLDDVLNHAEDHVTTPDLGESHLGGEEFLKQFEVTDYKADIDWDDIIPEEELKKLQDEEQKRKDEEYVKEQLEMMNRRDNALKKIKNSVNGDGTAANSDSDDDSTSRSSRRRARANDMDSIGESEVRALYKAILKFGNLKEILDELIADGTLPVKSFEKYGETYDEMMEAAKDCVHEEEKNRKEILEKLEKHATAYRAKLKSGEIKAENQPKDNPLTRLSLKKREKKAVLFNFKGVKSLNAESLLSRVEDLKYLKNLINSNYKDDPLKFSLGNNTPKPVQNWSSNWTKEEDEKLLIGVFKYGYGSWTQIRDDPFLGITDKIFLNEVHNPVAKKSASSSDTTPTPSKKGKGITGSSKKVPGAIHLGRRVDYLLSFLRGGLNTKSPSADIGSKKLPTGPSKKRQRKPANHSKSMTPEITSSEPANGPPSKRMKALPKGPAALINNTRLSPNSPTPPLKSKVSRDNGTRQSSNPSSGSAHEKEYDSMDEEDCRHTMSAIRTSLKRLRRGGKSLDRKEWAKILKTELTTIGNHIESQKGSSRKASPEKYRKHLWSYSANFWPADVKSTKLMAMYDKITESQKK

Consider `CC(C)CC(=O)N1CC[C@@H]2[C@H](CC1)N(S(C)(=O)=O)CCS2(=O)=O`, for which the Percent Effect in assay [1] was -4.61%; in [2], 18.9%; in assay [3], -5.46%; in assay [4] it was -1.46%; in the assay on Trypanosoma cruzi it was 5.66%; in assay [5], 25.8%. Moreover, the Percent Effect was 14.1% in assay [6]; 6.42% in the assay listed under Homo sapiens; 5.94% in [7]; 13.4% in [8]; -6.08% in [9].
In the case of `COc1c(C2CCCN2CC(=O)Nc2nc(C)cs2)c(C)nn1C` (stereo not given), the Percent Effect was -0.196% in [1]; -5.41% in assay [2]; -8.37% in [3]; 10.3% in assay [4]; 4.74% in the assay with Trypanosoma cruzi; 1.29% in assay [5]. The Percent Effect in assay [6] stood at 5.03%; in the assay filed under Homo sapiens it was 5.63%; in [7] it was 4.95%; in assay [8], 6.1%; in [9] it was 0.0954%.
As for `CN(C)CC(=O)N1CCOC2(CCCN(c3ncccc3F)C2)C1` (stereo not given), the Percent Effect in assay [1] was -5.7%; in assay [2], 8.11%; in assay [3], 1.61%; in assay [4] it was 5.4%; in the assay on Trypanosoma cruzi, 0%; in [5], 1.25%. In addition, the Percent Effect was 4.48% in [6]; 8.63% in the assay filed under Homo sapiens; 7.92% in assay [7]; 13.4% in [8]; -5.27% in assay [9].
With `OC[C@H]1CC[C@]2(CC1)CN(Cc1ccccn1)Cc1ccccc1O2`, the Percent Effect is -1.22% in assay [1]; 1.35% in assay [2]; 15.4% in assay [3]; 4.6% in assay [4]; -3.56% in the assay on Trypanosoma cruzi; 1.16% in assay [5]. Also, the Percent Effect in [6] was 1.25%; in the assay listed under Homo sapiens, 5.31%; in assay [7] it was 5.38%; in [8], 3.9%; in [9] it was -8.96%.
For the compound `Cc1nc(CN2CCN(C(=O)c3cc(C4CC4)on3)CC2)cs1`, the Percent Effect in assay [1] was -6.45%; in assay [2] it was 13%; in assay [3] it was 2.57%; in assay [4], 3.64%; with Trypanosoma cruzi, -0.686%; in assay [5] it was 5.68%. The Percent Effect in assay [6] was 4.45%; in the assay listed under Homo sapiens, -4.72%; in assay [7] it was 4.76%; in assay [8] it was 18.8%; in assay [9] it was -6%.
As for `COc1c(CNCc2ccc(CN(C)C)cc2)c(C)nn1C`, the Percent Effect in assay [1] was 3.12%; in assay [2] it was -1.27%; in assay [3] it was 3.93%; in [4] it was 0.303%; in the assay on Trypanosoma cruzi it was 3.79%; in [5], 4.95%. The Percent Effect in assay [6] is 9.26%; in the assay listed under Homo sapiens it was -11.7%; in assay [7], -3.12%; in assay [8], 2.53%; in assay [9] it was -2.72%.
For the compound `CC(C)c1noc(C(C)N2CCN(Cc3ccco3)CC2)n1` (stereo not given), the Percent Effect in assay [1] was -1.82%; in assay [2] it was -7.89%; in assay [3], -0.515%; in assay [4], 3.05%; with Trypanosoma cruzi, 7.19%; in assay [5], -3.24%. The Percent Effect is 2.45% in [6]; -1.85% in the assay listed under Homo sapiens; 1.48% in [7]; 1.24% in [8]; 0.33% in assay [9].
In the case of `CCOCCC(=O)N1CCCC(c2ncc[nH]2)C1` (stereo not given), the Percent Effect in [1] is -3.07%; in assay [2], 2.74%; in assay [3], -7.86%; in [4], -2.18%; with Trypanosoma cruzi, -5.29%; in assay [5] it was 6.36%. Besides, the Percent Effect in [6] is 4.97%; in the assay listed under Homo sapiens, 11.3%; in assay [7], 2.15%; in [8] it was 7.5%; in assay [9], -0.879%.
Regarding `CCc1cnc(N2CC3(CCN(C(=O)c4ccoc4)C3)C2)nc1`, the Percent Effect in assay [1] is -7.71%; in assay [2], -10.4%; in [3], 3.45%; in assay [4], 3.13%; in the assay with Trypanosoma cruzi, -2.46%; in assay [5], 5.52%. The Percent Effect in [6] was 9.65%; in the assay listed under Homo sapiens, 8.56%; in [7], -2.15%; in assay [8], -1.24%; in assay [9] it was -0.64%.
In the case of `CCN1CC2(CC1=O)CN(Cc1cnn(C)c1)CCN(C(C)=O)C2` (stereo not given), the Percent Effect in [1] was -7.25%; in assay [2] it was 8.11%; in assay [3], 4.66%; in assay [4], -2.12%; in the assay with Trypanosoma cruzi it was -2.34%; in [5] it was -3.33%. Further, the Percent Effect in assay [6] is 10.4%; in the assay filed under Homo sapiens it was -2.64%; in assay [7] it was 5.94%; in assay [8] it was 8.54%; in assay [9] it was 2.03%.

For the origin of these results see ChEMBL document CHEMBL3988442, “University of Dundee, Small-Polar-MMV Screening Library” (2021).
